Pemphigus Ab inh: blocks pemphigus antibody binding to human desmoglein-3; binding (percent of control), % at 10 µM; actives 0.48% (n = 310,000); DSG3-coupled beads, scFv-anti-DSG3-GFP binding, flow cytometry; hits give low values; P32926;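 active = binding more than 3 SD below its plate's average and above zero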;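 also: hits lower antibody fragment binding to DSG3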
VLA-4 inh: inhibition in a human VLA-4 binding assay. actives 0.2% (n = 330,000). P13612. inhibition, % (about 7 µM as worked out from the volumes in the protocol). VLA-4 expressing cells, ligand binding flow cytometry
HDAC3 inhib: human HDAC3 inhibition | O15379 | recombinant HDAC3, fluorogenic peptide/trypsin coupled, fluorescence | inhibition, % at 8.3 µM | actives 0.15% (n = 320,000) | AID 2718; in the data active = inhibition above about 26%, passing the limit was not always enough
GRK2 inh: inhibitors of human GRK2 displacing RNA aptamer; AID 488847; bead flow cytometry, FAM-aptamer displacement from GRK2; P25098; inhibition of aptamer binding, % at 10 µM; actives 0.59% (n = 330,000);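 active = inhibition of aptamer binding above 40%, roughly 3 SD of noise, on plates passing a quality check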;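 also: median bead fluorescence of bound FAM aptamer so fluorescent compounds give negative values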
LANA-H2B inh: blocks KSHV LANA binding to histone H2A/H2B; inhibition, % (no concentration beside the values); cell-free LANA-H2A/H2B peptide, fluorescence polarization; actives 0.6% (n = 320,000); Q9QR71; in the data active = inhibition mostly above about 10%, no sharp cut-off; inactive = mostly below about 6.7%
PKD1 inh: inhibitors of human PKD1 kinase; AID 797; Q15139; actives 0.056% (n = 200,000); PKD1 kinase fluorescence polarization assay; inhibition, % (concentration not given with the values)
Hits are given with their value; ! = a repeat was not active. This is a sample that favours compounds with a hit; in the whole collection about 1.8% have one here. Rule as the data show it, unless noted: active = inhibition above about 50%; inactive = the rest.

CC(Sc1nnc(C2CC2)n1C1CC1)C(=O)Nc1cccc(S(=O)(=O)N(C)C)c1 (centres undefined) was read as Pemphigus Ab inh inactive, VLA-4 inh inactive, HDAC3 inhib inactive, GRK2 inh inactive and LANA-H2B inh active.
For Nc1nonc1-n1nnc(C(=O)N/N=C/c2cccs2)c1-c1ccc2c(c1)OCO2 the results were Pemphigus Ab inh inactive, VLA-4 inh inactive, HDAC3 inhib inactive, GRK2 inh inactive and LANA-H2B inh inactive.
For CC[C@@]12C(=O)N(c3cccc(F)c3)C(=O)N1[C@H](c1ccc(Br)cc1)[C@@H]1C(=O)N(C(C)(C)C)C(=O)[C@@H]12 the results were Pemphigus Ab inh inactive, VLA-4 inh inactive, HDAC3 inhib inactive, GRK2 inh inactive and LANA-H2B inh inactive.
COC(=O)COc1ccc(C(=O)Cn2c(NCCCO)nc3ccccc32)cc1 was read as VLA-4 inh inactive, HDAC3 inhib inactive, GRK2 inh inactive and LANA-H2B inh inactive.
Screening CC(C)[C@H](NC(=O)c1c(F)cccc1F)C(=O)OCC(=O)NC(=O)NC1CCCC1 returned Pemphigus Ab inh inactive, VLA-4 inh inactive, HDAC3 inhib inactive, GRK2 inh inactive and LANA-H2B inh 14.
`CC(=O)Oc1ccc2c(c1)Oc1cc(OC(C)=O)ccc1C21OC(=O)c2ccccc21` gave Pemphigus Ab inh inactive, HDAC3 inhib inactive, GRK2 inh inactive, LANA-H2B inh 141.6 and PKD1 inh inactive.
Screening O=C1CN(C(=O)COC(=O)c2cccs2)c2ccccc2N1 returned VLA-4 inh inactive and GRK2 inh inactive.
`O=C(CSc1ccccc1F)Nc1ccc(N2CCOCC2)cc1` gave Pemphigus Ab inh inactive, VLA-4 inh inactive, HDAC3 inhib inactive, GRK2 inh inactive and LANA-H2B inh 18.
`CCC1Sc2ccc(S(=O)(=O)Nc3cc(OC)cc(OC)c3)cc2NC1=O` (centres undefined) gave Pemphigus Ab inh inactive, VLA-4 inh inactive, HDAC3 inhib inactive, GRK2 inh inactive and LANA-H2B inh inactive.
Screening CCn1c(N2CCN(S(=O)(=O)c3ccc(Cl)cc3)CC2)nc2ccccc21 returned Pemphigus Ab inh -37, VLA-4 inh inactive, HDAC3 inhib inactive, GRK2 inh inactive, LANA-H2B inh inactive and PKD1 inh inactive.
Cc1cc(O)c(C(=O)/C=C/c2ccccc2O)c(=O)o1 was read as Pemphigus Ab inh inactive, VLA-4 inh inactive, HDAC3 inhib inactive, GRK2 inh inactive and LANA-H2B inh 158.
For O=Cc1c[nH]c2ccc(C(=O)c3ccccc3)cc12 the results were Pemphigus Ab inh inactive, VLA-4 inh inactive, HDAC3 inhib inactive, GRK2 inh inactive and LANA-H2B inh inactive.
Screening CCOC(=O)CSc1nc(N2CCOCC2)c2c(c1C#N)CC(C)(C)N(C)C2 returned Pemphigus Ab inh inactive, VLA-4 inh inactive, HDAC3 inhib inactive, GRK2 inh inactive, LANA-H2B inh 15 and PKD1 inh inactive.
For COC(=O)c1ccc(NC(=O)c2ccc(NC(=O)c3ccco3)cc2)cc1 the results were Pemphigus Ab inh inactive, VLA-4 inh inactive, HDAC3 inhib inactive, GRK2 inh 83 and LANA-H2B inh inactive.
Screening CCOC(=O)NCc1ccc2[nH]c(C)cc2c1 returned Pemphigus Ab inh inactive, VLA-4 inh inactive, HDAC3 inhib inactive, GRK2 inh inactive and LANA-H2B inh inactive.
CC(=O)[C@@]1(O)CC[C@H]2[C@@H]3C[C@H](C)C4=CC(=O)C=C[C@]4(C)[C@@]3(F)[C@@H](O)C[C@@]21C was read as Pemphigus Ab inh inactive, VLA-4 inh inactive, HDAC3 inhib inactive, GRK2 inh inactive, LANA-H2B inh 18! and PKD1 inh inactive.
O=C(c1cccc(-n2cccc2)c1)N1CCN(S(=O)(=O)c2ccccc2)CC1 was read as Pemphigus Ab inh inactive, VLA-4 inh inactive, HDAC3 inhib inactive, GRK2 inh 81 and LANA-H2B inh inactive.
For CC1Sc2ccc(S(=O)(=O)CCC(=O)N(C)Cc3ccco3)cc2NC1=O (centres undefined) the results were Pemphigus Ab inh inactive, VLA-4 inh inactive, HDAC3 inhib inactive, GRK2 inh inactive and LANA-H2B inh inactive.
Cn1c(=O)c(NCCc2ccccc2)c2c3c(cccc31)C(=O)c1ccccc1-2 was read as Pemphigus Ab inh inactive, VLA-4 inh inactive, HDAC3 inhib inactive, GRK2 inh inactive, LANA-H2B inh 128 and PKD1 inh inactive.
For CC(=O)C[C@@H](O)CC(=O)[C@@H]1OC(=O)CCCCCCCCc2ccccc21 the results were VLA-4 inh inactive, HDAC3 inhib inactive, GRK2 inh inactive and LANA-H2B inh 9.2.
For O=S(=O)(Nc1ccccc1OC(F)F)c1ccc(S(=O)(=O)N2CCCC2)cc1 the results were Pemphigus Ab inh inactive, VLA-4 inh inactive, HDAC3 inhib inactive, GRK2 inh inactive and LANA-H2B inh inactive.
